Results filed as inconclusive are left out. Activity calls are given as the source filed them. Calls follow the shape of the dose curve; as a rule, active = well fitted curve in the direction sought with a large enough effect; inconclusive = small, poorly fitted or top-dose-only effect, or another doubt; inactive = no such curve, though single readings can be large; an effect the other way counts as inactive or inconclusive.
What was measured:
CRL-7250 = normal cell line; assay: Cytotoxic Profiling of Annotated Libraries Using Quantitative High-Throughput Screening (AID 1296008); details: Five cell lines viability, CellTiter-Glo ATP luminescence, 48-72 h; max response: active compounds read low; also: nearly all actives have a fitted effect of over 60% in size; as to max response: % is scaled to controls: 0 for no effect and ±100 for the full control effect
Method in brief: (§1)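 Compounds were pin-transferred onto cells and incubated 48 or 72 hr at 37 degree Celsius, 95% humidity. CellTiter-Glo was added, plates sat 10 min at room temperature, then ATP-coupled luminescence was imaged as the viability read-out.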

HEK293 = assay: as above; details: Five cell lines viability, CellTiter-Glo ATP luminescence, 48-72 h; max response: active compounds read low
Method in brief: as §1

HaCat [1] = assay: as above; details: Five cell lines viability, CellTiter-Glo ATP luminescence, 48-72 h; max response: active compounds read low
Method in brief: as §1

KB-3-1 = assay: as above; details: Five cell lines viability, CellTiter-Glo ATP luminescence, 48-72 h; max response: active compounds read low
Method in brief: as §1

NIH3T3 = assay: as above; details: Five cell lines viability, CellTiter-Glo ATP luminescence, 48-72 h; max response: active compounds read low
Method in brief: as §1

HACAT [2] = assay: qHTS assay to identify novel small-molecules to repurpose for Merkel cell carcinoma treatment (AID 1296009); details: MCC and control cell lines, CellTiter-Glo viability, 72 h; at 44.8 µM (top of the series) unless noted; also: nearly all actives have a fitted effect of over 60% in size
Method in brief: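 Cells exposed to NPC (8-point) and MIPE (11-point) compound dilutions for 72 hr at 37 degree celsius; viability read by CellTiter-Glo luminescence, normalized to no-cell and DMSO in-plate controls.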

C33A = assay: Primary qHTS to identify gynecologic anti-cancer compounds using libraries of approved drugs and bioactive compounds (AID 1345084); details: Gynecologic cancer cell panel viability, ATPlite luminescence, 48 h; series mostly up to 57.5 µM; also: % is scaled to controls: 0 for no effect and ±100 for the full control effect; nearly all actives have a fitted effect of over 55% in size
Method in brief: (§2)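 Cytotoxicity screen measuring ATP content by luciferase luminescence. Each compound is applied at five concentrations for 48 h at 37 C with 5% CO2.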

CAOV3 = assay: as above; details: Gynecologic cancer cell panel viability, ATPlite luminescence, 48 h; series mostly up to 57.5 µM
Method in brief: as §2

CASKI = assay: as above; details: Gynecologic cancer cell panel viability, ATPlite luminescence, 48 h; series mostly up to 57.5 µM
Method in brief: as §2

Es-2 = assay: as above; details: Gynecologic cancer cell panel viability, ATPlite luminescence, 48 h; series mostly up to 57.5 µM
Method in brief: as §2

HeLa = assay: as above; details: Gynecologic cancer cell panel viability, ATPlite luminescence, 48 h; series mostly up to 57.5 µM
Method in brief: as §2

Hek293T = assay: as above; details: Gynecologic cancer cell panel viability, ATPlite luminescence, 48 h, control line for the selectivity index; series mostly up to 57.5 µM
Method in brief: as §2

JEG-3 = assay: as above; details: Gynecologic cancer cell panel viability, ATPlite luminescence, 48 h; series mostly up to 57.5 µM
Method in brief: as §2

C[C@@H]1O[C@@H](O[C@H]2[C@H](OC(=O)[C@]34CCC(C)(C)C[C@H]3C3=CCC5[C@@]6(C)CC[C@H](O[C@@H]7O[C@H](CO[C@@H]8OC[C@H](O)[C@H](O)[C@H]8O)[C@@H](O)[C@H](O)[C@H]7O)C(C)(C)C6CC[C@@]5(C)[C@]3(C)C[C@H]4O)OC[C@@H](O)[C@@H]2O)[C@H](O)[C@H](O[C@@H]2OC[C@](O)(CO)[C@H]2O)[C@H]1O[C@@H]1OC[C@H](O)[C@H](O[C@@H]2OC[C@@H](O)[C@H](O)[C@H]2O)[C@H]1O (stereo partly specified)
inactive: outcome (CRL-7250) | max response (HEK293) -12.4% | outcome (HaCat [1]) | max response (KB-3-1) 6% | max response (NIH3T3) -2.23% | outcome (HACAT [2]) inactive [at 9.27 µM] | activity change, negative = cytotoxicity (C33A) -0.179% [at 6.55 µM] | activity change, negative = cytotoxicity (CAOV3) 23.4% [at 6.55 µM] | activity change, negative = cytotoxicity (CASKI) 9.95% [at 6.55 µM] | activity change, negative = cytotoxicity (Es-2) 8.45% [at 6.55 µM] | activity change, negative = cytotoxicity (HeLa) 22.1% [at 6.55 µM] | activity change, negative = cytotoxicity (Hek293T) 8.51% [at 6.55 µM] | activity change, negative = cytotoxicity (JEG-3) -2.51% [at 6.55 µM]

C=C(CCO[C@@H]1O[C@H](CO)[C@@H](O)[C@H](O)[C@H]1O)C(=O)O
inactive: max response (CRL-7250) -12.8% | max response (HEK293) -3.91% | outcome (HaCat [1]) | outcome (KB-3-1) | max response (NIH3T3) -0.513% | outcome (HACAT [2]) | Potency (C33A) | Potency (CAOV3) | outcome (CASKI) | Potency (Es-2) | Potency (HeLa) | Potency (Hek293T) | Potency (JEG-3)

C=C1C[C@]23C[C@@]1(O)CC[C@H]2[C@@]12C=C[C@H](O)[C@@](C)(C(=O)O1)[C@H]2[C@@H]3C(=O)O
inactive: max response (CRL-7250) 0.765% | max response (HEK293) -0.839% | outcome (HaCat [1]) | max response (KB-3-1) 7.38% | max response (NIH3T3) 2.3% | outcome (HACAT [2]) | Potency (C33A) | Potency (CAOV3) | outcome (CASKI) | Potency (Es-2) | Potency (HeLa) | Potency (Hek293T) | Potency (JEG-3)

COc1c2cc(c(O)c1OC)CCCCC(O)CCc1ccc(O)c-2c1 (stereo unspecified)
inactive: max response (CRL-7250) -1.76% | max response (HEK293) -0.95% | outcome (HaCat [1]) | max response (KB-3-1) 2.35% | max response (NIH3T3) -4.18% | outcome (HACAT [2]) | Potency (C33A) | Potency (CAOV3) | outcome (CASKI) | Potency (Es-2) | Potency (HeLa) | Potency (Hek293T) | Potency (JEG-3)

NC1Nc2ccccc2C1(N)CC1NC(=O)C(Cc2ccccc2)NC(=O)C(Cc2ccccc2)NC1=O (stereo unspecified)
inactive: max response (CRL-7250) -1.59% | max response (HEK293) -40.7% | outcome (HaCat [1]) | max response (KB-3-1) 2.51% | max response (NIH3T3) 1.33% | outcome (HACAT [2]) inactive [at 17.4 µM] | Potency (C33A) | Potency (CAOV3) | outcome (CASKI) | Potency (Es-2) | Potency (HeLa) | Potency (Hek293T) | Potency (JEG-3)

COc1cc2c(cc1O)C(c1ccc(O)cc1)C(C)C(C)C2 (stereo unspecified)
inactive: max response (CRL-7250) -22.8% | max response (HEK293) -21.2% | outcome (HaCat [1]) | max response (KB-3-1) -7.89% | max response (NIH3T3) -6.55% | outcome (HACAT [2]) | Potency (C33A) | Potency (CAOV3) | outcome (CASKI) | Potency (Es-2) | Potency (HeLa) | Potency (Hek293T) | Potency (JEG-3)

CC1=CC2=C(C)C(=O)[C@](C)(O)[C@H](O)C2=CO1
inactive: max response (CRL-7250) -8.59% | max response (HEK293) 3.6% | outcome (HaCat [1]) | max response (KB-3-1) 6.84% | max response (NIH3T3) -3.34% | outcome (HACAT [2]) | Potency (C33A) | Potency (CAOV3) | outcome (CASKI) | Potency (Es-2) | Potency (HeLa) | Potency (Hek293T) | Potency (JEG-3)

Cc1cc(C)c2nc(-c3ccccn3)cc(C(=O)Nc3ccc(S(=O)(=O)Nc4onc(C)c4C)cc3)c2c1
inactive: max response (CRL-7250) -3.09% | max response (HEK293) -20.7% | outcome (HaCat [1]) | max response (KB-3-1) 1.46% | max response (NIH3T3) 1.48% | outcome (HACAT [2]) | Potency (C33A) | Potency (CAOV3) | outcome (CASKI) | Potency (Es-2) | Potency (HeLa) | Potency (Hek293T) | Potency (JEG-3)

COc1cc(O[C@@H]2O[C@H](CO[C@H]3OC[C@](O)(CO)[C@H]3O)[C@@H](O)[C@H](O)[C@H]2O)cc(OC)c1O
inactive: max response (CRL-7250) -3.27% | max response (HEK293) 0.643% | outcome (HaCat [1]) | outcome (KB-3-1) | max response (NIH3T3) -4.07% | outcome (HACAT [2]) inactive [at 17.4 µM] | Potency (C33A) | Potency (CAOV3) | outcome (CASKI) | Potency (Es-2) | Potency (HeLa) | Potency (Hek293T) | Potency (JEG-3)

CC1C2=CC(=O)OC2(O)CC2C1C(OC(=O)c1ccccc1)C(OC(=O)c1ccccc1)C1(O)C2(C)CCC(O)C1(C)C(=O)O (stereo unspecified)
inactive: max response (CRL-7250) -2.75% | max response (HEK293) 3.81% | outcome (HaCat [1]) | max response (KB-3-1) -1.08% | max response (NIH3T3) -2.68% | outcome (HACAT [2]) inactive [at 17.4 µM] | Potency (C33A) | Potency (CAOV3) | outcome (CASKI) | Potency (Es-2) | Potency (HeLa) | Potency (Hek293T) | Potency (JEG-3)

COc1ccnc2[nH]cc(C(=O)C(=O)N3CCN(C(=O)c4ccccc4)CC3C)c12 (stereo unspecified)
inactive: max response (CRL-7250) 0.507% | max response (HEK293) -0.0222% | outcome (HaCat [1]) | outcome (KB-3-1) | max response (NIH3T3) -4.76% | outcome (HACAT [2]) | Potency (C33A) | Potency (CAOV3) | outcome (CASKI) | Potency (Es-2) | Potency (HeLa) | Potency (Hek293T) | Potency (JEG-3)

COc1cc(/C=C/C(=O)OC[C@H]2O[C@@H](OC3OC=C(C(=O)O)C4C(O)CC(C)(O)C34)[C@H](O)[C@@H](O)[C@@H]2O)cc(OC)c1O (stereo partly specified)
inactive: max response (CRL-7250) -14.2% | max response (HEK293) -83.6% | outcome (HaCat [1]) | max response (KB-3-1) 9.94% | max response (NIH3T3) 4.03% | outcome (HACAT [2]) inactive [at 17.4 µM] | Potency (C33A) | Potency (CAOV3) | outcome (CASKI) | Potency (Es-2) | Potency (HeLa) | Potency (Hek293T) | Potency (JEG-3)
